# Test results taken from PubChem BioAssay (NCATS).
# Records with an inconclusive call do not appear. Entries that show only a call come without a potency. Calls of active or inactive are those of the source. Calls follow the shape of the dose curve; as a rule, active = well fitted curve in the direction sought with a large enough effect; inconclusive = small, poorly fitted or top-dose-only effect, or another doubt; inactive = no such curve, though single readings can be large; an effect the other way counts as inactive or inconclusive.
# What was measured:
# [1] = target: Aldehyde dehydrogenase, mitochondrial (Homo sapiens) (UniProt P05091); assay: qHTS for Inhibitors of the Aldehyde Dehydrogenase Family (ALDH2) Primary screen (AID 2061308); also: nearly all actives have a fitted effect of over 55% in size
# [2] = target: Retinaldehyde dehydrogenase 3 (Homo sapiens) (UniProt P47895); assay: qHTS for Inhibitors of the Aldehyde Dehydrogenase Family (ALDH1A3) Primary screen (AID 2061315)
Structure (SMILES),Potency [1],Potency [2]
O=S(=O)(c1ccc2c(c1)OCCO2)N1CCN(S(=O)(=O)c2cccc(Cl)c2F)CC1,inactive,inactive
Cc1cc(-c2ccccc2)nc2c(C(=O)Nc3ccc4c(c3)CCC4)cnn12,inactive,inactive
C=C(C)C(=O)O[C@H]1C[C@@](C)(O)C2(O)CCC(C)(/C=C3/OC(=O)C(COC)=C31)O2 (some centres undefined),inactive,inactive
Cc1c(C(=O)NCC2CCCO2)[nH]c2c1C(=O)CC(c1ccco1)C2 (centres undefined),inactive,inactive
COC(=O)c1ccc2c(c1)/C(=C/c1cc(Br)c(O)c(Br)c1)C(=O)N2,inactive,inactive
COc1cccc(C2c3c(ncn(-c4ccc(NC(C)=O)cc4)c3=N)Oc3ccc4ccccc4c32)c1 (centres undefined),inactive,inactive
Cc1cc(NS(=O)(=O)c2ccc(NC(=O)Cc3ccc(Cl)cc3)cc2)no1,inactive,inactive
Cc1ccc(CNc2ncnc3ccc(-c4ccc5c(c4)OCO5)cc23)o1,inactive,inactive
O=P(c1ccccc1)(c1ccccc1)c1cnc2ccccn12,inactive,inactive
Cc1ccc(NS(=O)(=O)c2cccc(C(=O)Nc3nc(-c4ccccc4)cs3)c2)cc1,inactive,inactive
Cc1ccc(OCCn2c(CCNC(=O)/C=C/c3cccc(Br)c3)nc3ccccc32)cc1,inactive,inactive
Cc1ccc(-c2cc(C(=O)Nc3ncco3)c3ccccc3n2)cc1C,inactive,inactive
CCCn1c(C)nc2c(NCC(C)(C)CN(C)C)nc(C)nc21,inactive,inactive
COc1cccc(NC(=O)c2cc(-c3ccc(C)c(C)c3)nc3ccccc23)c1,inactive,inactive
CN1CCN(c2ccc(Nc3nc(-c4ccncc4)nc4ccccc34)cc2F)CC1,inactive,inactive
Cc1cc(C)c(S(=O)(=O)Nc2cccc3cccnc23)c(C)c1,inactive,inactive
CS(=O)(=O)/C=C/c1nc(Nc2cc(F)cc(F)c2)c2ncn(CC(F)F)c2n1,inactive,inactive
O=c1[nH]c(CCl)nc2sc3c(c12)CCCC3,inactive,inactive
O=C1CCCC2CC(Nc3nc4ccccc4o3)CC(c3ccccc3)C12 (centres undefined),inactive,inactive
O=c1c2ccccc2nc2sc(Nc3cccc(Cl)c3)nn12,inactive,inactive
O=C1CCCC2=C1C1(CCCC1)N=C(Nc1nc3ccccc3n1Cc1ccccc1)N2,inactive,inactive
Cc1ccccc1-c1nc(NCc2ccc(-c3cccnc3)cc2)c2ccccc2n1,inactive,inactive

Structure (SMILES),Potency [1],Potency [2]
O=C1CCc2cc(S(=O)(=O)Nc3ccc(Cl)c(Cl)c3)ccc2N1,inactive,inactive
COc1ccc(C2=Nn3c(nnc3-c3ccc(OC)c(OC)c3)SC2)cc1,inactive,inactive
Cc1cc(C)nc(NC(=S)N2CCN(c3ccc(C(F)(F)F)cn3)CC2)c1,inactive,inactive
Cc1cc2c(s1)c1c(n2C)C(=O)N(Cc2ccccc2F)C1,inactive,inactive
O=C(Nc1ccc(-c2nc3ccccc3[nH]2)cc1)c1ccc(C(F)(F)F)cc1,inactive,inactive
Cc1ccc(S(=O)(=O)Nc2ccc(Br)cc2C(=O)Nc2nc(-c3ccccc3)cs2)cc1,inactive,inactive
COc1ccccc1-c1nc2ccccc2s1,inactive,inactive
O=S(=O)(c1ccc2c(c1)OCCO2)N1CCN(S(=O)(=O)c2cccc3cccnc23)CC1,inactive,inactive
C[S+](=O)([O-])c1ccc(C(=O)OCC(=O)N2CCNC(=O)C2)cc1[N+](=O)[O-],inactive,inactive
COC(=O)c1ccc(Cn2ncc3c4sc(C)cc4n(C)c3c2=O)cc1,inactive,inactive
O=C(Cn1cc(CNC(=O)C2CCCCC2)nn1)Nc1cc(C(F)(F)F)ccc1Cl,inactive,inactive
C[N+]1(CC2COC(c3ccccc3)(c3ccccc3)O2)CCCCC1 (centres undefined),inactive,inactive
CNc1nc(C#N)c(-c2cccc3ccccc23)o1,inactive,inactive
N#Cc1ccc(-c2ccc(=O)n(CC(=O)NCCc3ccccc3)n2)cc1,inactive,inactive
COc1ccc(-c2nc3ccccc3n2Cc2ccccc2)cc1COc1ccc(NC(C)=O)cc1,inactive,inactive
Cc1cc2c(s1)c1cnn(Cc3ccc(SC(F)(F)F)cc3)c(=O)c1n2C,inactive,inactive
O=C(CNC(=O)c1ccc(-c2ccccc2)cc1)OC(C(=O)Nc1cc(C(F)(F)F)ccc1Cl)c1ccccc1 (centres undefined),inactive,inactive
N#Cc1nc(NCC(F)F)c2ncn(-c3cc(F)cc(F)c3)c2n1,inactive,inactive
CCCN(C)c1ncnc2ccc(-c3ccc4c(c3)OCO4)cc12,inactive,inactive
COc1cccc(-c2nc3cc(NC(=O)c4ccc(C)c([N+](=O)[O-])c4)ccc3o2)c1,inactive,inactive
COc1ccc(NC(=O)c2cnn3c(-c4ccccc4)cc(C)nc23)cc1,inactive,inactive
O=C(/C=C/c1ccc(OC(F)(F)F)cc1)Nc1cccc([S+](=O)([O-])Nc2ccccc2F)c1,inactive,inactive

Structure (SMILES),Potency [1],Potency [2]
COc1ccc(Cn2ncc3c4sc(C)cc4n(C)c3c2=O)cc1F,inactive,inactive
Oc1cc(-c2ccc(N3CCCCC3)nc2)cc2cccnc12,inactive,inactive
NC(=O)C1CCN(c2nc(-c3ccccc3Br)cs2)CC1,inactive,inactive
CCCCNc1nc(C)nc2c1nc(-c1ccccc1)n2CC(C)(C)CN(C)C,inactive,inactive
Cc1ccc(NS(=O)(=O)c2ccc3c(c2)CCC(=O)N3)cc1F,inactive,inactive
COCCN(CCOC)c1nc(C)nc2c1nc(-c1ccccc1)n2CCN1CCCC1,inactive,inactive
O=[S+]([O-])(c1ccc2c(c1)OCCO2)N1CCN([S+](=O)([O-])c2ccc(F)cc2Cl)CC1,inactive,inactive
Cc1cc(-c2ccccc2)n2ncc(C(=O)Nc3ccc(Cl)c(Cl)c3)c2n1,inactive,inactive
Oc1cccc2cc(-c3ccncc3)cnc12,inactive,inactive
CN(Cc1nccs1)S(=O)(=O)c1ccc(Nc2nc(-c3ccccc3)cs2)cc1,inactive,inactive
O=C([C@H](Cc1ccc(O[S+](=O)([O-])c2cccc3cnccc23)cc1)N[S+](=O)([O-])c1cccnc1)N1CCN(c2ccccc2)CC1,inactive,inactive
C=Cc1nc(Nc2cc(F)cc(F)c2)nc(NC2CCCC2)n1,inactive,inactive
O=C(Nc1ccc(S(=O)(=O)Nc2nccs2)cc1)c1ccnc(-c2ccccc2)c1,inactive,inactive
COc1cc(OC)cc(-c2nnc3n2N=C(c2ccc(OC)cc2OC)CS3)c1,inactive,inactive
Cc1ccc(-c2nc3c(c(SCC(=O)Nc4cccc(C(=O)O)c4)n2)Cc2cccc(C)c2O3)cc1,inactive,inactive
Cc1cnc(-c2ccccc2C(C)C)nc1NCc1ccc(-c2ccnc(C(F)(F)F)c2)cc1,inactive,inactive
Cc1cc(C)nc(Nc2nnc(N3CCN(c4cccc(C(F)(F)F)c4)CC3)s2)c1,inactive,inactive
CCn1cnc2c(Nc3cccc(Cl)c3)nc(C#N)nc21,inactive,inactive
Cc1ccc(OCCn2c(CCNC(=O)c3cccc(C)c3)nc3ccccc32)cc1,inactive,inactive
Cc1nnc(-c2ccccc2[N+](=O)[O-])n1CCCn1ccnc1,inactive,inactive
Cc1ccnc(NC(=S)N[C@H]2CCN(c3cccc(C(F)(F)F)c3)C2)c1,inactive,inactive
O=C(Nc1nc(Nc2cc(F)cc(F)c2)nc(NC2CCCC2)n1)OCc1ccccc1,inactive,inactive

Structure (SMILES),Potency [1],Potency [2]
O=C(CNC(=O)c1cccc(Cl)c1)OC(C(=O)Nc1cc(C(F)(F)F)ccc1Cl)c1ccccc1 (centres undefined),inactive,inactive
FC(F)(F)c1ccccc1-c1nccc(NCc2ccc(-c3cccnc3)cc2)n1,inactive,inactive
Cc1ccc(NC(=O)CN2C(=O)N/C(=C\c3cccn3-c3cccc(-c4nn[nH]n4)c3)C2=O)cc1,inactive,inactive
CC(=O)Nc1sc2c(c1-c1ccc3c(c1)OCO3)CCNC2,inactive,inactive
Cc1ccc(S(=O)(=O)Nc2cnccc2C(=O)Nc2nc(-c3cccc(F)c3)cs2)cc1,inactive,inactive
CCOC(=O)c1ccoc1-c1ccc2ncnc(NCc3ccc(C)o3)c2c1,inactive,inactive
O=C1c2ccccc2C(=O)N1c1cc(=O)c2ccccc2[nH]1,inactive,inactive
O=C(OCC#CCSc1nnc(-c2cccc3ccccc23)o1)c1ccsc1,inactive,inactive
CCC(=O)NC(c1cc(Cl)c2cccnc2c1O)C1CC1 (centres undefined),inactive,inactive
CSc1ccccc1-c1ccc(Nc2nc(-c3ccncc3)nc3ccccc23)cc1F,inactive,inactive
Cc1cc(C)nc(NC(=S)N2CCN(c3ncc(Cl)cc3Cl)CC2)c1,inactive,inactive
O=[S+]([O-])(Nc1nccs1)c1ccc(NCc2cccc(Cl)c2)cc1,inactive,inactive
COc1ccc(-c2nc3ccc(OC)cc3s2)cc1,inactive,inactive
c1cncc(-c2ccc(CNc3nc(N4CCOCC4)nc4ccccc34)cc2)c1,inactive,inactive
Cc1cc(NS(=O)(=O)c2ccc(NC(=O)Cc3ccc4ccccc4c3)cc2)no1,inactive,inactive
O=C(Nc1nc(-c2ccccc2)cs1)c1ccccc1Cl,inactive,inactive
Oc1c(CN2CCCCC2)cc(COCc2ccccc2)c2cccnc12,inactive,inactive
Cc1cc(N[S+](=O)([O-])c2ccc(NC(=O)Cc3ccc(Cl)nc3)cc2)no1,inactive,inactive
Cc1noc(C)c1-c1ccc2ncnc(NCC3CCN(C)CC3)c2c1,inactive,inactive
O=C1NS(=O)(=O)C(c2ccccc2)C1c1ccccc1 (centres undefined),inactive,inactive
Cc1ccc(C[C@H](C(=O)O)N2C(=O)c3ccc(C(=O)O)cc3C2=O)c(C)c1,inactive,inactive
